From the supplement of paper PMC12067926
Unmarked numbers belong to inactive results.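 How the source made its calls: active = growth AUC significantly below the DMSO wells by Dunnett test; inactive = the rest.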

Tested on: Sphingomonas 2 (Sphingomonas sp.)
Assay: relative growth (AUC of 72 h growth curve relative to DMSO control, dAUC) (ratio); higher = more growth (less inhibition), active = hit call of the paper
Settings: 20 µM
How it was run: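 Relative growth (dAUC) is the spline-integrated area under the growth curve divided by the mean of the DMSO-only control wells. Cultures were isolates from Icelandic stream sediments and Silwood Park soil, plus whole sediment communities, grown to carrying capacity in Luria–Bertani medium and diluted 1:100 into 96-well plates containing each chemical at 20 µM (1% DMSO). A600 was read hourly for 72 h on a plate reader, with brief shaking before each read, and values were averaged over three biological replicates.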

Row | Structure (SMILES) | relative growth
1 | CCCSP(=O)(OCC)Oc1ccc(Br)cc1Cl (configuration not stated) | 1.09
2 | CC1(C(=O)Nc2ccc(O)c(Cl)c2Cl)CCCCC1 | 0.967
3 | C[N+](C)(C)CCCl | 1.02
4 | CCc1cnc(C2=NC(C)(C(C)C)C(=O)N2)c(C(=O)O)c1 (configuration not stated) | 1.03
5 | CC[C@H](C)[C@H]1O[C@]2(C=C[C@@H]1C)C[C@@H]1C[C@@H](C/C=C(\C)[C@@H](O[C@H]3C[C@H](OC)[C@@H](O[C@H]4C[C@H](OC)[C@@H](O)[C@H](C)O4)[C@H](C)O3)[C@@H](C)/C=C/C=C3\CO[C@@H]4[C@H](O)C(C)=C[C@@H](C(=O)O1)[C@]34O)O2.CO[C@H]1C[C@H](O[C@H]2[C@H](C)O[C@@H](O[C@@H]3/C(C)=C/C[C@@H]4C[C@@H](C[C@]5(C=C[C@H](C)[C@@H](C(C)C)O5)O4)OC(=O)[C@@H]4C=C(C)[C@@H](O)[C@H]5OC/C(=C\C=C\[C@@H]3C)[C@]54O)C[C@@H]2OC)O[C@@H](C)[C@@H]1O | 0.717
6 | CCCCC(C#N)(Cn1cncn1)c1ccc(Cl)cc1 (configuration not stated) | 0.96
7 | Clc1ccc(C(c2ccc(Cl)cc2)C(Cl)(Cl)Cl)cc1 | 0.0545 (active)
8 | CCC(C)(C)C(=O)OC1=C(c2ccc(Cl)cc2Cl)C(=O)OC12CCCCC2 | 1
9 | O=C1c2ccccc2C(=O)N1SC(Cl)(Cl)Cl | 0.999
10 | Cc1nnc(-c2ccccc2)c(=O)n1N | 1
11 | N#Cc1c(Cl)c(Cl)c(Cl)c(C#N)c1Cl | 0.0279 (active)
12 | CC(C)N(C)S(=O)(=O)NC(=O)c1cc(-n2c(=O)cc(C(F)(F)F)n(C)c2=O)c(F)cc1Cl | 1.07
13 | COC(=O)N(C(=O)N1CO[C@@]2(C(=O)OC)Cc3cc(Cl)ccc3C2=N1)c1ccc(OC(F)(F)F)cc1 | 0.861
14 | CN1COCN(Cc2cnc(Cl)s2)/C1=N\[N+](=O)[O-] | 1.05
15 | CCCN(CCC)C(=O)SCc1ccccc1 | 1.06
16 | OC(Cn1cncn1)(c1ccc(F)cc1)c1ccccc1F (configuration not stated) | 1.03
17 | CC(C1CC1)C(O)(Cn1cncn1)c1ccc(Cl)cc1 (configuration not stated) | 1.13
18 | COC(=O)c1ccccc1S(=O)(=O)NC(=O)Nc1nc(C)nc(OC)n1 | 1.03
19 | CN(C)C(CSS(=O)(=O)O)CSS(=O)(=O)O | 0.893

Row | Structure (SMILES) | relative growth
20 | CNC(=O)c1cc(Cl)cc(C)c1NC(=O)c1cc(Br)nn1-c1ncccc1Cl | 1.06
21 | CO/C=C(/C(=O)OC)c1ccccc1Oc1cc(Oc2ccccc2C#N)ncn1 | 1.09
22 | O=C(NC(=O)c1c(F)cccc1F)Nc1ccc(OC(F)(F)C(F)OC(F)(F)F)c(Cl)c1 (configuration not stated) | 1.11
23 | N#Cc1cc(Br)c(O)c(Br)c1 | 1.06
24 | CCOCN(C(=O)CCl)c1c(C)cccc1CC | 1.17
25 | CC1(C)[C@H](/C=C(\Cl)C(F)(F)F)[C@@H]1C(=O)OC(C#N)c1cccc(Oc2ccccc2)c1 (some centres not stated) | 0.868
26 | C#CCOc1ccc(CCNC(=O)C(OCC#C)c2ccc(Cl)cc2)cc1OC (configuration not stated) | 1.13
27 | O=[N+]([O-])/N=C1\NCCN1Cc1ccc(Cl)nc1 | 0.979
28 | Fc1ccc(Oc2ccnc3cc(Cl)cc(Cl)c23)cc1 | 0.975
29 | CC(Oc1ccc(Oc2ncc(C(F)(F)F)cc2Cl)cc1)C(=O)O (configuration not stated) | 1.08
30 | O=C(O)CNCP(=O)(O)O | 1.02
31 | C[N+]1(C)CCCCC1 | 0.999
32 | Oc1ccc(Cl)cc1Cc1cc(Cl)ccc1O | 0.0145 (active)
33 | CCOP(=S)(OCC)Oc1cc(C)nc(C(C)C)n1 | 0.988
34 | CC(C)N(C(=O)COc1nnc(C(F)(F)F)s1)c1ccc(F)cc1 | 1.09
35 | CCCC1COC(Cn2cncn2)(c2ccc(Cl)cc2Cl)O1 (configuration not stated) | 1.11
36 | Nc1c([N+](=O)[O-])ccc(Oc2ccccc2)c1Cl | 0.871
37 | COC(=O)N(OC)c1ccccc1COc1ccn(-c2ccc(Cl)cc2)n1 | 1.05
